For some assays here: Measured potencies and affinities stand elsewhere. The source made the active and inactive calls. Unless noted, the rule behind the calls is not given here.
Assays:
[1] = antimalarial activity against Dd2 strain (AID 2302;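 active = growth inhibition above 50% at the single 2 µM test dose, taken to imply half-maximal potency below 2 µM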;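 note: 0% = DMSO untreated growth and 100% = chloroquine plus artemisinin killed control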); conditions: P. falciparum Dd2 in RBCs, LDH growth readout, 72 h; at 2 µM; stronger effect = higher value
[2] = HepG2 cytotoxicity, primary screen, cytotoxicity control for P. falciparum antimalarial project, cell-based, ATP luminescence (AID 2303;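 active = inhibition above 50%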;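 note: 0% = DMSO wells and 100% = digitonin-killed cells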); conditions: HepG2 viability, 24-48 h, at 10 µM, stronger effect = higher value
[3] = target: L-lactate dehydrogenase (Plasmodium falciparum (isolate CDC / Honduras)) (UniProt Q27743); experiment: PfLDH activity inhibition – cell lysate, 3D7 strain, counter-screen for P. falciparum growth inhibition project (AID 2304);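 note: 0% = vehicle and 100% = reference inhibitor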; conditions: P. falciparum 3D7 crude extract, LDH APAD/NBT absorbance; at 2 µM; stronger effect = higher value
[4] = inhibition of 3D7 malaria parasite growth – strain 3D7 (AID 2306);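 note: 0% = DMSO wells and 100% = chloroquine plus artemisinin control wells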; conditions: P. falciparum 3D7 erythrocytic growth, LDH absorbance, 72 h; at 2 µM; stronger effect = higher value
[5] = target: Calcium-dependent protein kinase 1 (Plasmodium falciparum (isolate 3D7)) (UniProt P62344); experiment: PfCDPK1 kinase inhibitors, biochemical, TCAMS library (AID 1159585; cut-off not given, nearly all actives have IC50 up to about 0.98 µM;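 note: inhibitors leave more ATP so luminescence rises with inhibition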); conditions: recombinant PfCDPK1, Kinase-Glo ATP depletion luminescence
[6] = target: Plasmodium falciparum protein kinase 6 (PK6, PF3D7_1337100) (UniProt Q8IDW1); experiment: PfPK6 kinase inhibitors, biochemical, TCAMS library (AID 1159586); conditions: recombinant PfPK6, Kinase-Glo ATP depletion luminescence
[7] = target: Protein kinase 7 (PK7), Plasmodium falciparum 3D7 (PF3D7_0213400) (UniProt Q7YTF7); experiment: inhibition of Plasmodium PK7 catalytic activity – biochemical, TCAMS antimalarial set, Kinase-Glo luminescence (AID 1159587); conditions: recombinant PfPK7, Kinase-Glo ATP depletion luminescence
[8] = target: Calcium-dependent protein kinase 4 (Plasmodium falciparum (isolate 3D7)) (UniProt Q8IBS5); experiment: PfCDPK4 kinase inhibitors, biochemical, TCAMS library (AID 1159588; cut-off not given, nearly all actives have IC50 up to about 0.91 µM); conditions: recombinant PfCDPK4, Kinase-Glo ATP depletion luminescence
Calcium-dependent protein kinase 4 (Plasmodium falciparum (isolate 3D7)), sequence (Q8IBS5 whole entry, looked up): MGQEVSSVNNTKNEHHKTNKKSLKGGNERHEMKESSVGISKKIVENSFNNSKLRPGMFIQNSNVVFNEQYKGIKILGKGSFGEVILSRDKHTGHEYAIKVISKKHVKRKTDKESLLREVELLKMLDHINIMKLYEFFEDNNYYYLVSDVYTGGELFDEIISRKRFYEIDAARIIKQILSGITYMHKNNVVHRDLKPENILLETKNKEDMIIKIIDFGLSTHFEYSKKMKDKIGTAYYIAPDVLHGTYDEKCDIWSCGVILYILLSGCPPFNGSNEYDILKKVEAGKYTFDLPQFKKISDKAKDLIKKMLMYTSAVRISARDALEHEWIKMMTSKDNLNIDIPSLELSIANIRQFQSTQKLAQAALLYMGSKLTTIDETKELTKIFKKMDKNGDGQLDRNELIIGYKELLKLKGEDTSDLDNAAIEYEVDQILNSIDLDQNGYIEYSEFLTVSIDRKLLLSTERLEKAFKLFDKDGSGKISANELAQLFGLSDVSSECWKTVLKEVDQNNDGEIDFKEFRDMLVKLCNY

L-lactate dehydrogenase (Plasmodium falciparum (isolate CDC / Honduras)), sequence (Q27743 whole entry, looked up): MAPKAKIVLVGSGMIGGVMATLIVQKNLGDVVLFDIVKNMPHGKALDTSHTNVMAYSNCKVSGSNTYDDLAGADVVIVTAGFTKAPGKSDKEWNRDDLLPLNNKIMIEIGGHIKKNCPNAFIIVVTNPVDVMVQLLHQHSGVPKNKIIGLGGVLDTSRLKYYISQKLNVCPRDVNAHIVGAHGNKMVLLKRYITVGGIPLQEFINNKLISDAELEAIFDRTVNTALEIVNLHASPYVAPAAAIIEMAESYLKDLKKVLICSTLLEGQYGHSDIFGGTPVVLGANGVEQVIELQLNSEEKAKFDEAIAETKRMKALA
Calcium-dependent protein kinase 1 (Plasmodium falciparum (isolate 3D7)), sequence (P62344 whole entry, looked up): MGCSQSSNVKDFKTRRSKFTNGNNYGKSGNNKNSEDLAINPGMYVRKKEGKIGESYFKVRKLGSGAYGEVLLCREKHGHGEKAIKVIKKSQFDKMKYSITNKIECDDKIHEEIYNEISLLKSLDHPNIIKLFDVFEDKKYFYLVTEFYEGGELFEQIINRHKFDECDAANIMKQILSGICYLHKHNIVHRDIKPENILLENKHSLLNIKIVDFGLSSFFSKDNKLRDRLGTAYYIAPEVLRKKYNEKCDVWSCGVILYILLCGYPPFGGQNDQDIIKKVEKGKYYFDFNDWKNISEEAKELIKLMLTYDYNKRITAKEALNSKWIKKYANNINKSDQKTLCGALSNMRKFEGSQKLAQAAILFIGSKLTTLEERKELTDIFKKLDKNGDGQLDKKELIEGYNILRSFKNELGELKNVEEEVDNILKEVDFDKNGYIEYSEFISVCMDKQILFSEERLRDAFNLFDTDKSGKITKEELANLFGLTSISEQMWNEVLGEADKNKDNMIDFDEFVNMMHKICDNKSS
Protein kinase 7 (PK7), Plasmodium falciparum 3D7 (PF3D7_0213400), sequence (Q7YTF7 1-343): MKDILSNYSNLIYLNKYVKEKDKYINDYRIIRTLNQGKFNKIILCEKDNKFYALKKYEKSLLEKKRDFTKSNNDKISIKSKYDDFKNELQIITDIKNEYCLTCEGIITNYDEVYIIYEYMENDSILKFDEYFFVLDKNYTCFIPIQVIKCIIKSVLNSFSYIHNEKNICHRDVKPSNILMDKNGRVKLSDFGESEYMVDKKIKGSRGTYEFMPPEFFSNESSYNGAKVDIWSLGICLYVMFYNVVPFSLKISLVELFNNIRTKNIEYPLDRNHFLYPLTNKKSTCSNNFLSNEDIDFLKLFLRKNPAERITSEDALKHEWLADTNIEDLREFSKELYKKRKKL
Plasmodium falciparum protein kinase 6 (PK6, PF3D7_1337100), sequence (Q8IDW1 1-305): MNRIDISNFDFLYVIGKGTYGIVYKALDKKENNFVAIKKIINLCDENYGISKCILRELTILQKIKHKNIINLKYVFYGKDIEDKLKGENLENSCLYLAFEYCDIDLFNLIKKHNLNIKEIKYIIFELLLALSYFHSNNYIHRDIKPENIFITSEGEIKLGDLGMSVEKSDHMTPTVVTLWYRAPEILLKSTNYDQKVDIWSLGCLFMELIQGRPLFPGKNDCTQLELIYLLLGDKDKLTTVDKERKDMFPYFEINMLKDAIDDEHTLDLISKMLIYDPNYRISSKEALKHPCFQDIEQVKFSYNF

Nc1nc(N)c2cc(C(F)(F)F)ccc2n1
inactive: growth inhibition [1] 1% | inhibition [2] 8% | inhibition [3] -3% | outcome [5] | outcome [6] | outcome [7] | outcome [8]
active: growth inhibition [4] 80%

CC1CN(Cc2csc(Nc3ccccc3)n2)CC(C)O1 (stereo not given)
inactive: inhibition [2] 4% | inhibition [3] 0% | outcome [5] | outcome [6] | outcome [7] | outcome [8]
active: growth inhibition [1] 81% | growth inhibition [4] 91%

Cc1cc(C)nc(-n2[nH]c(C)c(Cc3ccc(C(C)(C)C)cc3)c2=O)n1
inactive: inhibition [2] -9% | inhibition [3] -1% | outcome [5] | outcome [6] | outcome [7] | outcome [8]
active: growth inhibition [1] 61% | growth inhibition [4] 88%

CCOC(=O)CN1Cc2cc(NCc3ccc4ccc5nc(C)[nH]c(=O)c5c4c3)ccc2C1=O
active: growth inhibition [1] 91% | growth inhibition [4] 84%
inactive: inhibition [2] 40% | inhibition [3] 1% | outcome [5] | outcome [6] | outcome [7] | outcome [8]

CC(C)CCCC(C)NC[C@@H](O)[C@H](Cc1ccccc1)NC(=O)c1cc(N2CCCC2=O)cc(N(c2ccccc2)S(C)(=O)=O)c1 (stereo not given in full)
inactive: inhibition [2] 17% | inhibition [3] -5% | outcome [5] | outcome [6] | outcome [7] | outcome [8]
active: growth inhibition [1] 97% | growth inhibition [4] 99%

Cc1cc(N(CCCN(C)C)Cc2cc(F)cc(F)c2)nc(Nc2ccc(Cl)cc2)n1
inactive: inhibition [2] 37% | inhibition [3] -2% | outcome [5] | outcome [6] | outcome [7] | outcome [8]
active: growth inhibition [1] 97% | growth inhibition [4] 99%

CC(=O)N/N=C/[C@H](CCc1ccccc1)NC(=O)[C@H](CC(C)C)NC(=O)c1ccc(F)cc1
active: growth inhibition [1] 86% | growth inhibition [4] 95%
inactive: inhibition [2] 2% | inhibition [3] -4% | outcome [5] | outcome [6] | outcome [7] | outcome [8]

Fc1ccc(-c2oc(C3CCN(CCc4ccc(-c5nc(=S)o[nH]5)cc4)CC3)nc2COCC(F)(F)F)cc1
inactive: inhibition [2] 5% | inhibition [3] 3% | outcome [5] | outcome [6] | outcome [7] | outcome [8]
active: growth inhibition [1] 95% | growth inhibition [4] 97%

CCN(CC)CCN(Cc1ccc(-c2ccc(C(F)(F)F)cc2)cc1)C(=O)Cn1c(CCc2cc(F)c(F)c(F)c2)nc(=O)c2ccccc21
inactive: inhibition [2] 31% | inhibition [3] -4% | outcome [5] | outcome [6] | outcome [7] | outcome [8]
active: growth inhibition [1] 70% | growth inhibition [4] 101%

Fc1ccc2nc(-c3cccc(-c4cccc(CN5CCN(c6cnccn6)CC5)c4)c3)[nH]c2c1
inactive: growth inhibition [1] 35% | inhibition [2] 17% | inhibition [3] -2% | outcome [5] | outcome [6] | outcome [7] | outcome [8]
active: growth inhibition [4] 93%

c1ccc(-c2nc(NCCCn3ccnc3)cc(-c3ccncc3)n2)cc1
active: growth inhibition [1] 100% | growth inhibition [4] 103%
inactive: inhibition [2] 42% | inhibition [3] -8% | outcome [5] | outcome [6] | outcome [7] | outcome [8]

CCNc1cc(C(=O)N[C@@H](Cc2ccccc2)[C@H](O)CNC2(C)CCCCC2)cc(N2CCCCS2(=O)=O)c1
active: growth inhibition [1] 98% | growth inhibition [4] 100%
inactive: inhibition [2] 13% | inhibition [3] 2% | outcome [5] | outcome [6] | outcome [7] | outcome [8]

FC(F)(F)c1ccccc1OCc1cc(-c2ccncc2)c(COc2ccccc2C(F)(F)F)cc1C1=CCNCC1
inactive: inhibition [2] 31% | inhibition [3] -2% | outcome [5] | outcome [6] | outcome [7] | outcome [8]
active: growth inhibition [1] 81% | growth inhibition [4] 98%

Nc1ccc(-c2ccc3ccnc(N)c3c2)cc1
inactive: inhibition [2] 38% | inhibition [3] -1% | outcome [5] | outcome [6] | outcome [7] | outcome [8]
active: growth inhibition [1] 68% | growth inhibition [4] 102%

CCOc1ccc(-c2nonc2NC(=O)c2ccc(Cl)cc2)cc1OCC
active: growth inhibition [4] 94%
inactive: growth inhibition [1] 47% | inhibition [2] 28% | inhibition [3] -2% | outcome [5] | outcome [6] | outcome [7] | outcome [8]

Cc1cccc(CNc2ncc(C)c(NCCC(=O)Nc3ccccc3)n2)c1
inactive: growth inhibition [1] 10% | inhibition [2] 18% | inhibition [3] 5% | outcome [5] | outcome [6] | outcome [7] | outcome [8]
active: growth inhibition [4] 81%

COc1cc2cc(C(=O)Nc3ccccc3)c(N)nc2cc1OC
active: growth inhibition [4] 90%
inactive: growth inhibition [1] -2% | inhibition [2] 0% | inhibition [3] -1% | outcome [5] | outcome [6] | outcome [7] | outcome [8]

CN1CCC(NCc2ccc(-c3cccc(-c4nc5ccccc5[nH]4)c3)cc2)CC1
active: growth inhibition [1] 96% | inhibition [2] 50% | growth inhibition [4] 100%
inactive: inhibition [3] -5% | outcome [5] | outcome [6] | outcome [7] | outcome [8]

COc1ccc2ncc(F)c(CCN3C[C@H](CNCc4ccc5ccccc5c4)[C@H](O)C3)c2n1
inactive: inhibition [3] -3% | outcome [5] | outcome [6] | outcome [7] | outcome [8]
active: growth inhibition [1] 78% | inhibition [2] 57% | growth inhibition [4] 100%

CN(C)CCNc1cc(-c2ccc3ccccc3c2)nc2ccccc12
active: growth inhibition [1] 58% | growth inhibition [4] 102%
inactive: inhibition [2] 24% | inhibition [3] -5% | outcome [5] | outcome [6] | outcome [7] | outcome [8]

COc1cc2nc(NCCc3ccccc3)nc(NCCCc3ccccc3)c2cc1OC
inactive: inhibition [2] 21% | inhibition [3] 2% | outcome [5] | outcome [6] | outcome [7] | outcome [8]
active: growth inhibition [1] 101% | growth inhibition [4] 101%

CSC1=NC2(CC(c3cccc(C)c3)c3cc(Cl)c(O)cc3O2)CC(C)(C)N1 (stereo not given)
active: growth inhibition [1] 73% | growth inhibition [4] 100%
inactive: inhibition [2] 0% | inhibition [3] 4% | outcome [5] | outcome [6] | outcome [7] | outcome [8]

COc1ccc(Nc2nc(NCc3cccc(NS(C)(=O)=O)c3)cc(-c3ccc(OC)cc3)n2)cc1
active: growth inhibition [4] 84%
inactive: growth inhibition [1] 5% | inhibition [2] -7% | inhibition [3] 5% | outcome [5] | outcome [6] | outcome [7] | outcome [8]

CCCNCc1ccc(-c2ccc(CN(CCOC)C(=O)c3ccc([N+](=O)[O-])c(C)c3)cc2)nc1
inactive: growth inhibition [1] 23% | inhibition [2] 2% | inhibition [3] 1% | outcome [5] | outcome [6] | outcome [7] | outcome [8]
active: growth inhibition [4] 97%

Cn1cnc2c(SCc3ccccc3OCc3ccccc3)ncnc21
inactive: growth inhibition [1] 34% | inhibition [2] 6% | inhibition [3] -3% | outcome [5] | outcome [6] | outcome [7] | outcome [8]
active: growth inhibition [4] 86%

CCn1cc(CN2C(=O)C(c3ccccc3)(c3ccccc3)N=C2N)cn1
active: growth inhibition [1] 60% | growth inhibition [4] 95%
inactive: inhibition [2] 7% | inhibition [3] -2% | outcome [5] | outcome [6] | outcome [7] | outcome [8]

OC1(c2ccccc2)c2cc(Cl)ccc2OC1c1nc2c(Cl)ccc(Cl)c2o1 (stereo not given)
active: growth inhibition [1] 89% | growth inhibition [4] 98%
inactive: inhibition [2] 7% | inhibition [3] -6% | outcome [5] | outcome [6] | outcome [7] | outcome [8]

CCCNCc1ccc(-c2ccc(CN(Cc3ccc4c(c3)OCO4)C(=O)Cc3cccnc3)cc2)nc1
active: growth inhibition [1] 53% | growth inhibition [4] 94%
inactive: inhibition [2] 16% | inhibition [3] 5% | outcome [5] | outcome [6] | outcome [7] | outcome [8]

COc1cccc(CNC(=O)NC2CCN(c3ccnc(Nc4cc(OC)c(OC)c(OC)c4)n3)C2)c1 (stereo not given)
active: growth inhibition [1] 84% | growth inhibition [4] 93%
inactive: inhibition [2] 15% | inhibition [3] -6% | outcome [5] | outcome [6] | outcome [7] | outcome [8]

O=c1cc(NCCCNCc2cc(C(F)(F)F)ccc2Cl)[nH]c2ccccc12
inactive: growth inhibition [1] 20% | inhibition [2] 25% | inhibition [3] -2% | outcome [5] | outcome [6] | outcome [7] | outcome [8]
active: growth inhibition [4] 90%

CC(C)CNCc1ccc(-c2ccccc2CN(C(=O)NCCc2ccccc2)C2CCN(Cc3ccccc3)CC2)cc1
active: growth inhibition [1] 94% | inhibition [2] 89% | growth inhibition [4] 98%
inactive: inhibition [3] 2% | outcome [5] | outcome [6] | outcome [7] | outcome [8]

Nc1nccc2ccc(-c3ccc(OCc4ccccc4)cc3)cc12
active: growth inhibition [1] 67% | growth inhibition [4] 101%
inactive: inhibition [2] 40% | inhibition [3] -8% | outcome [5] | outcome [6] | outcome [7] | outcome [8]

CCC(C)(C)c1ccc(S(=O)(=O)Nc2ccc(Cl)c(OCCN3CCCCC3)c2)cc1
inactive: inhibition [3] 0% | outcome [5] | outcome [6] | outcome [7] | outcome [8]
active: growth inhibition [1] 93% | inhibition [2] 100% | growth inhibition [4] 88%

CN(C)S(=O)(=O)c1cc(-c2ccc3nccc(-c4cccc(S(N)(=O)=O)c4)c3c2)cnc1N
inactive: inhibition [2] 35% | inhibition [3] -2% | outcome [5] | outcome [6] | outcome [7] | outcome [8]
active: growth inhibition [1] 98% | growth inhibition [4] 100%

CC=CC(=O)N1CCN(c2nccc(-c3ccc(C(C)(C)C)cc3)n2)CC1
inactive: inhibition [2] 20% | inhibition [3] 0% | outcome [5] | outcome [6] | outcome [7] | outcome [8]
active: growth inhibition [1] 70% | growth inhibition [4] 95%

CC(C)CNCc1cccc(-c2cccc(CN(CCCN3CCN(C)CC3)C(=O)NC3CCCCC3)c2)c1
active: growth inhibition [1] 84% | growth inhibition [4] 100%
inactive: inhibition [2] 16% | inhibition [3] 0% | outcome [5] | outcome [6] | outcome [7] | outcome [8]

FC(F)(F)c1cccc(CNC2CCN(CC3CCCCC3)CC2)c1
active: growth inhibition [4] 101%
inactive: growth inhibition [1] 12% | inhibition [2] 0% | inhibition [3] 0% | outcome [5] | outcome [6] | outcome [7] | outcome [8]

Oc1ccccc1Nc1nc(NCc2ccco2)c2ccccc2n1
inactive: inhibition [2] 0% | inhibition [3] 3% | outcome [5] | outcome [6] | outcome [7] | outcome [8]
active: growth inhibition [1] 71% | growth inhibition [4] 99%

CSc1ccc(CN2CCC(NC(=O)c3ccc(-c4ccc(N(C)C)cc4)s3)CC2)cc1
active: growth inhibition [4] 86%
inactive: growth inhibition [1] 26% | inhibition [2] 30% | inhibition [3] -2% | outcome [5] | outcome [6] | outcome [7] | outcome [8]

CCc1cc(=O)[nH]c(-n2nc(C)cc2NC(=O)CC(c2ccccc2)c2ccccc2)n1
inactive: inhibition [2] 37% | inhibition [3] 4% | outcome [5] | outcome [6] | outcome [7] | outcome [8]
active: growth inhibition [1] 75% | growth inhibition [4] 92%
